# Reference: PubChem BioAssay (NCATS)
# Results filed as inconclusive are left out. Where a call stands in place of a potency, no number is given. Active and inactive are the calls of the source. Calls come from the whole dose curve.
# Assays:
# [1] = Cytotoxicity counterscreen for inhibitors of SARS-CoV-2 cell entry (AID 1645845); note: nearly all actives have a fitted effect of over 50% in size
# Summary of the method: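 Expi293F/hACE2 cells seeded overnight; cpd pin-transferred in DMSO, 1 h preincubation, + media, 48 h 37 C 5% CO2; ATPLite 1step luminescence; normalized to cells and no cells.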
# [2] = Primary qHTS to identify inhibitors of SARS-CoV-2 cell entry (AID 1645846); conditions: activity change, negative = inhibition: at 57.1 µM (top of the series) unless noted; note: nearly all actives have a fitted effect of over 45% in size
# Summary of the method: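 Data are normalized to wells receiving SARS-CoV-2-S pseudoparticles and those given bald particles. Entry signal was luciferase luminescence in stable hACE2 Expi293F cells, 48 hr post-infection, after 1 hr compound pretreatment.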
Compound,Potency [1],Potency [2],"activity change, negative = inhibition [2]"
CNC[C@H](O)c1ccc(O)c(O)c1,inactive,inactive,
CCOC(=O)c1ccc(NC(=O)CN2CCCCC2)cc1,inactive,,-7.85%
CCCc1ncc(C[n+]2ccccc2C)c(N)n1,inactive,,0.0229%
NC(=O)CC[C@@H](N)C(=O)O,inactive,,-8.52%
Cc1[nH]c(C)c(Cl)c(=O)c1Cl,inactive,inactive,
O=C(O)COC(=O)Cc1ccccc1Nc1c(Cl)cccc1Cl,inactive,inactive,
CC(=O)OC[C@H]1O[C@@](COC(C)=O)(O[C@H]2O[C@H](COC(C)=O)[C@@H](OC(C)=O)[C@H](OC(C)=O)[C@H]2OC(C)=O)[C@@H](OC(C)=O)[C@@H]1OC(C)=O,inactive,,-0.185%
CN(C)CCC(c1ccccc1)c1ccccn1 (stereo not given),inactive,,-4.85%
CCCC(=O)O[C@]1(C(=O)CC)CC[C@H]2[C@@H]3CCC4=CC(=O)CC[C@]4(C)[C@H]3[C@@H](O)C[C@@]21C,inactive,inactive,
CC(C)(Oc1ccc(CCNC(=O)c2ccc(Cl)cc2)cc1)C(=O)O,inactive,inactive,
Brc1c(NC2=NCCN2)ccc2nccnc12,inactive,inactive,
O=[N+]([O-])c1nccn1CO[C@@H](CO)[C@H](O)CO,inactive,inactive,
C[C@H]1NCc2cc(-c3ccc4c(=O)c(C(=O)O)cn(C5CC5)c4c3OC(F)F)ccc21,inactive,,-12.7% [at 27.1 µM]
O=C1O[C@H]([C@@H](O)CO)C(O)=C1O,inactive,inactive,
Cc1ncc(COP(=O)(O)O)c(C=O)c1O,inactive,,-19%
O=S1(=O)OC(c2ccc(O)cc2)(c2ccc(O)cc2)c2ccccc21,inactive,,4.87%
C#C[C@]1(OC(C)=O)CC[C@H]2[C@@H]3CCC4=C/C(=N/O)CC[C@@H]4[C@H]3CC[C@@]21CC,inactive,,-15.4%
Oc1ccc(C(O)CNCCCCCCNCC(O)c2ccc(O)c(O)c2)cc1O (stereo not given),inactive,inactive,
CC(=O)OCC(=O)[C@@]1(O)CC[C@H]2[C@@H]3CCC4=CC(=O)C=C[C@]4(C)[C@H]3[C@@H](O)C[C@@]21C,inactive,inactive,
O=C(O)CCC(=O)c1ccc(-c2ccccc2)cc1,inactive,inactive,
CN1CCN(c2cc3c(cc2F)c(=O)c(C(=O)O)cn3-c2ccc(F)cc2)CC1,inactive,inactive,
Nc1ccc(C(=O)NCC(=O)O)cc1,inactive,,4.24%
C#CC1(O)CC[C@H]2[C@@H]3CCC4=CCCC[C@@H]4[C@H]3CC[C@@]21C (stereo not given in full),,inactive,
Cc1cc(=O)oc2cc(O)ccc12,inactive,inactive,-8.91%
Cc1cc(C(C)(C)C)cc(C)c1CC1=NCCN1,inactive,inactive,-16.7%
O=c1oc2c(O)c(O)cc3c(=O)oc4c(O)c(O)cc1c4c23,inactive,inactive,-5.97% [at 27.1 µM]
C[C@]12CCC(=O)C=C1CC[C@@H]1[C@@H]2[C@@H](O)C[C@@]2(C)[C@H]1CC[C@]2(O)C(=O)CO,inactive,inactive,4.28%
CCCc1cc(C(N)=S)ccn1,inactive,inactive,-4.59%
